Test results: PubChem BioAssay
Values joined by “and” are separate entries in the source; they are usually repeats but may differ in a detail not shown here. Equal entries are not always repeated. Active and inactive are the calls of the source.

Tests used:
[1] = LFS_MB_1R medulloblastoma cell growth inhibition, synergistic combos for chromothripsis tumors, cisplatin or BGB combos (AID 1671452); details: LFS_MB_1R medulloblastoma cells, stronger effect = higher value;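 also: cells exposed for 96 hours before readout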
[2] = CRL2098 osteosarcoma cell growth inhibition, synergistic combos for chromothripsis tumors, BGB or cisplatin IC20 combos (AID 1671454); details: CRL2098 osteosarcoma cells, drug combinations, stronger effect = higher value;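 also: cells exposed for 96 h before readout; 0% = vehicle DMSO and 100% = killing by high DMSO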
[3] = HD-MB03 medulloblastoma cell growth inhibition, synergistic combos for chromothripsis tumors, BGB or cisplatin IC20 combos (AID 1671455; in the data active = inhibition above about 83%;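 also: 0% = vehicle DMSO and 100% = high DMSO as cytotoxic control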); details: HD-MB03 medulloblastoma cells, stronger effect = higher value
[4] = UWB1.289 ovarian carcinoma cell growth inhibition, synergistic combos for chromothripsis tumors, BGB or cisplatin combos (AID 1671456); details: UWB1.289 ovarian carcinoma cells, stronger effect = higher value;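 also: cells exposed to compound for four days; 0% = vehicle DMSO and 100% = killing by high DMSO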
[5] = LFS_MB_2R medulloblastoma cell growth inhibition, synergistic combos for chromothripsis tumors, cisplatin combos (AID 1671457); details: LFS_MB_2R medulloblastoma cells, stronger effect = higher value;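 also: cells exposed to compound for four days before readout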
[6] = UWB1.289_BRCA1 ovarian cancer growth, cell-based, BGB or cisplatin combinations (AID 1671459); details: UWB1.289 BRCA1 ovarian carcinoma, drug combinations, stronger effect = higher value
[7] = human astrocyte viability loss, single and combined drugs, cytotoxicity control for chromothriptic childhood tumor combination screen, cell-based, BGB or cisplatin IC20 combos (AID 1671460); details: Human astrocytes, drug combinations, stronger effect = higher value;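 also: cells exposed to compounds for 96 hours before viability readout; 0% = vehicle and 100% = killing control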
[8] = growth inhibition of CRL1545 osteosarcoma cells, cell-based, cisplatin and BGB IC20 combos (AID 1671464); details: stronger effect = higher value;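 also: cells exposed to compound for 96 hours before readout; 0% = vehicle DMSO and 100% = high DMSO killing control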
[9] = inhibitors of Cryptococcus chitosan production, flow cytometry, Cibacron Brilliant Red staining (AID 1347148; call rule not given here;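 also: compound exposure lasted three days at 37 degrees C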); details: Cryptococcus neoformans chitosan, stronger effect = lower value; at 10 µM unless noted
[10] = liver-stage malaria parasite growth inhibition, primary screen, cell-based, HepG2, luciferase luminescence, HepG2 viability (AID 624349; in the data active = parasite load remaining mostly below about 12%, no sharp cut-off; inactive = mostly above about 10%;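 also: 100% = mean of DMSO negative control wells on the same plate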); details: P. berghei liver stage in HepG2, luciferase luminescence, concentration not given here; parasite load remaining: stronger effect = lower value; viability: measured here: HepG2 viability without parasites
[11] = kinase inhibitors against Plasmodium liver-stage infection, cell-based, known kinase inhibitor set, luminescence, hepatoma host viability (AID 624392; call rule not given here;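 also: infected cells incubated roughly two days before readout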); details: Plasmodium liver stage in hepatoma cells, luciferase luminescence, concentration not given here; liver cell % of control: measured here: host liver cell viability; parasite % of control: stronger effect = lower value
[12] = circadian clock period modulators, cell-based, LOPAC library, luminescence reporter (AID 2774; call rule not given here;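 also: values are relative to mean of DMSO wells on each plate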); details: circadian reporter cells, at 7 µM, actives lie on both sides
[13] = hESC survival regulators, cell-based (AID 493140; call rule not given here;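 also: cells exposed to compounds for four days before counting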); details: human embryonic stem cell survival screen; stronger effect = higher value
[14] = test system: Hepatitis C virus NS3 helicase; test: HCV NS3 helicase inhibitors, primary screen, biochemical, fluorescence polarization, LOPAC1280 library (AID 687035; in the data active = inhibition above about 37%); details: Purified HCV NS3 helicase, Cy5-dT15 ssDNA binding fluorescence polarization; stronger effect = higher value; concentration not given here
[15] = Cy5 fluorescence quenching or enhancement artefacts, artefact control for HCV NS3 helicase inhibitor project, biochemical, LOPAC1280 (AID 687037; call rule not given here); details: Cy5-DNA-NS3h complex fluorescence interference counterscreen
[16] = phospholipid biosynthesis inhibitors in animal cells, primary screen, cell-based, LOPAC library, screen 4 (AID 1347384; call rule not given here); details: phospholipid biosynthesis inhibition screen, at 10 µM
[17] = molecular target: NAD(+) hydrolase SARM1 (Homo sapiens) (UniProt Q6SZW1); test: SARM1 TIR NADase inhibitors, cell lysate, NAD-Glo luminescence (AID 1508614;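 active = compound whose remaining NAD level is above about 45 nM, limit read from the data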;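 also: higher remaining NAD means stronger inhibition of SARM1 NADase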); details: SAM-TIR HEK293T lysate NADase, at 1 µM, stronger effect = higher value
Sequence of NAD(+) hydrolase SARM1 (Homo sapiens) (Q6SZW1 whole entry, looked up, the tested form may be a part): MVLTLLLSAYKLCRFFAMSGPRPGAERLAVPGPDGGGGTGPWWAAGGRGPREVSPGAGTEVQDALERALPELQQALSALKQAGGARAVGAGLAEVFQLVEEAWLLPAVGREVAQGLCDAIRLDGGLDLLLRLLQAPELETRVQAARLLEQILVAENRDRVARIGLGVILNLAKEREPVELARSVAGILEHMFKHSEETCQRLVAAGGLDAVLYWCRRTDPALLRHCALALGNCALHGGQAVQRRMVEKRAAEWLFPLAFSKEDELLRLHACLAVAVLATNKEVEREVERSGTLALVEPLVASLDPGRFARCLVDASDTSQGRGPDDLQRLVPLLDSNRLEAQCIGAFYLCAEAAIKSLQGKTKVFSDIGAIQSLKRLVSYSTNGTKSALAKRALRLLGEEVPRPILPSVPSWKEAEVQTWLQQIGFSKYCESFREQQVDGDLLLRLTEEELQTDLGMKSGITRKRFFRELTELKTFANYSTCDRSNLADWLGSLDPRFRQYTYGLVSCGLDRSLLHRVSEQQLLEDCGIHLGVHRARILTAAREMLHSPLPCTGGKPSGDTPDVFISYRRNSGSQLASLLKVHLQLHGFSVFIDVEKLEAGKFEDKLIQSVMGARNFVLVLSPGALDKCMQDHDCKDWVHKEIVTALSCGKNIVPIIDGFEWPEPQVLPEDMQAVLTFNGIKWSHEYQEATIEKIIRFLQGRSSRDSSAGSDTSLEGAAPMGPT

[18] = molecular target: Mitogen-activated protein kinase 7 (Homo sapiens) (UniProt Q13164); test: ERK5 transactivation activators in reporter cells, primary screen, cell-based, HTS (AID 1508626;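 active = luciferase signal above three times the same-plate solvent-only control wells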;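 also: luciferase driven by Gal4-ERK5 fusion binding five Gal4 sites before minimal TATA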); details: HeLa Gal4-ERK5 transactivation, 18 h, at 5 µM, stronger effect = higher value
Sequence of Mitogen-activated protein kinase 7 (Homo sapiens) (Q13164 whole entry, looked up, the tested form may be a part): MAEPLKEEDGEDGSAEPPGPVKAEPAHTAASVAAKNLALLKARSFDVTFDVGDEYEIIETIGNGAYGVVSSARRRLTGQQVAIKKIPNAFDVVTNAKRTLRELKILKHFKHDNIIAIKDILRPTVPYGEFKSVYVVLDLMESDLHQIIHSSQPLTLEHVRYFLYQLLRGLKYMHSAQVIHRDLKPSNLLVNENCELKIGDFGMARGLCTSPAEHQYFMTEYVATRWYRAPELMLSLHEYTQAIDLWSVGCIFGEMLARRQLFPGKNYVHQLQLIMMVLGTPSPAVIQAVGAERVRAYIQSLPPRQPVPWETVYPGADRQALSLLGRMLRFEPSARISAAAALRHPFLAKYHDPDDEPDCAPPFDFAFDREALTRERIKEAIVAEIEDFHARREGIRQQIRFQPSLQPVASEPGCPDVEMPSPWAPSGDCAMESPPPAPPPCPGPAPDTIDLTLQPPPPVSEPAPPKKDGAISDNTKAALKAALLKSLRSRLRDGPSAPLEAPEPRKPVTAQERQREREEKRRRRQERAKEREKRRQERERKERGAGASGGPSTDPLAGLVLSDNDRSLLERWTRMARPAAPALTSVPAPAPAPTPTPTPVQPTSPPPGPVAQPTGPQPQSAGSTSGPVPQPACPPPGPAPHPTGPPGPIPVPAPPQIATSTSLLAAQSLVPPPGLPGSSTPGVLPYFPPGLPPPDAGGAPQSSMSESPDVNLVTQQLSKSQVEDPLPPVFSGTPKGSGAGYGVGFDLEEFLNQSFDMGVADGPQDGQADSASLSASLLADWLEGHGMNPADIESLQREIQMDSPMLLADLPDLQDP

[19] = viability rescue of complex I mutant cybrids, primary screen, cell-based, galactose medium, ATP luminescence (AID 1645843;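 active = z-score of at least 1.8 in each of two replicates, scored against plate mean and spread of sample wells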;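 also: positive z means more ATP and so rescue of galactose-driven cybrid death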); details: complex I mutant cybrid cells, 72 h, stronger effect = higher value
[20] = molecular target: Tyrosine-protein kinase ABL1 (Homo sapiens) (UniProt P00519); test: PubChem AID 493040; details: kinase panel binding, pKi
Sequence of Tyrosine-protein kinase ABL1 (Homo sapiens) (P00519 whole entry, looked up): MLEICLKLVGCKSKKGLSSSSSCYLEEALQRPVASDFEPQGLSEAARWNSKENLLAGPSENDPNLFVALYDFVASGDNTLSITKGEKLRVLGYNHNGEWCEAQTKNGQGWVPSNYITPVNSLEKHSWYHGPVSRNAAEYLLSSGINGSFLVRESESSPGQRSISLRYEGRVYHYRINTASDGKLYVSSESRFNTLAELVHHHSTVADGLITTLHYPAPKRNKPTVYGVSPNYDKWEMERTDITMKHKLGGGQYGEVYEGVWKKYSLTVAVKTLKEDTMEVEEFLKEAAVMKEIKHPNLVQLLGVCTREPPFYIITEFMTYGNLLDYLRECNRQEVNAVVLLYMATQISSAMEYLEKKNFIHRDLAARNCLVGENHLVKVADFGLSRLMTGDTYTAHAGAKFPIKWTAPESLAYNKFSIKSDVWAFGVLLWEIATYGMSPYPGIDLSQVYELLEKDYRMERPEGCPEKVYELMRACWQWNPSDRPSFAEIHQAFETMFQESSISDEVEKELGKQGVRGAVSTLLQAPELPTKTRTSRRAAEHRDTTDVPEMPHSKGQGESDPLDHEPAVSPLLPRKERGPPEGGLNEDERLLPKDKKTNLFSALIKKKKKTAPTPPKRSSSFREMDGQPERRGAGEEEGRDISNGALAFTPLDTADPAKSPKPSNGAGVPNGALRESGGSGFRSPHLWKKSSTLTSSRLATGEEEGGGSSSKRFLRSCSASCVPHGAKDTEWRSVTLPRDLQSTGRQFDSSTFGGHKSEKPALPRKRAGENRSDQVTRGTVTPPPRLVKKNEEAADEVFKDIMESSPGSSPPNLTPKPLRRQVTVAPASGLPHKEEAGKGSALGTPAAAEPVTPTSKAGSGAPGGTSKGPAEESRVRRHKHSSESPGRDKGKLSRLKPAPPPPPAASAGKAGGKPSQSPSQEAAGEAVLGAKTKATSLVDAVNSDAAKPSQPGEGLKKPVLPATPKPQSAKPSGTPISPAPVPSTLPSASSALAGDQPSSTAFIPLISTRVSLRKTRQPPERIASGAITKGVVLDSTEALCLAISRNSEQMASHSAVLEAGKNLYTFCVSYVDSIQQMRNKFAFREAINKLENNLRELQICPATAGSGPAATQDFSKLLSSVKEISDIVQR

[21] = measured here: combination with BGB IC40, at 0.05 µM
[22] = measured here: combination with cisplatin, at 0.5 µM
[23] = measured here: combination with cisplatin, at 5 µM
[24] = measured here: combination with BGB at IC20, at 0.5 µM
[25] = measured here: combination with cisplatin at IC20, at 0.5 µM
[26] = measured here: combo with BGB at IC20, at 0.5 µM
[27] = measured here: combo with cisplatin at IC20, at 0.5 µM
[28] = measured here: inhibition with BGB combination, at 0.05 µM
[29] = measured here: inhibition with cisplatin combination, at 0.05 µM
[30] = BGB combination, concentration series, at 5 µM
[31] = cisplatin combination, concentration series, at 5 µM
[32] = measured here: combo with BGB IC20, at 0.5 µM
[33] = measured here: combo with cisplatin IC20, at 0.5 µM
[34] = measured here: with BGB IC20 combination, at 0.5 µM
[35] = measured here: with cisplatin IC20 combination, at 0.5 µM

## O=C(/C=C/c1ccc(CN(CCO)CCc2c[nH]c3ccccc23)cc1)NO
[1]; at 0.5 µM
  inhibition: 88.5% (active)
[1]; [21]
  inhibition: 0.114%
[1]; [22]
  inhibition: 107%
[1]; [23]
  inhibition: 101%
[2]; at 0.5 µM
  inhibition: 80.2% (active)
[2]; [24]
  inhibition: 80.4%
[2]; [25]
  inhibition: 75.9%
[3]; at 0.5 µM
  inhibition: 99.8% (active)
[3]; [26]
  inhibition: 99.8%
[3]; [27]
  inhibition: 100%
[4]; at 0.5 µM
  inhibition: 88.8% (active)
[4]; [28]
  inhibition: 9.36%
[4]; [29]
  inhibition: 34.8%
[5]; at 0.5 µM
  inhibition: 87.1% (active)
[5]; [22]
  inhibition: 99.3%
[5]; [23]
  inhibition: 107%
[6]; [30]
  inhibition: 126%
[6]; at 0.5 µM
  inhibition: 95.2% (active)
[6]; [31]
  inhibition: 130%
[7]; at 0.5 µM
  inhibition: 95.2% (active)
[7]; [32]
  inhibition: 92%
[7]; [33]
  inhibition: 97.1%
[8]; at 0.5 µM
  inhibition: 87.1% (active)
[8]; [34]
  inhibition: 82.2%
[8]; [35]
  inhibition: 89.4%
[8]; single agent, at 0.05 µM
  inhibition: 86.9%
[8]; single agent, at 5 µM
  inhibition: 94.5%

## CCCNC(=O)[C@H]1O[C@@H]1C(=O)N[C@H](C(=O)N1CCC[C@H]1C(=O)OC)C(C)CC (stereo partly drawn)
[9]
  fold fluorescence: 3.89 [at 125.8 µM] (inactive)

## CN[C@@H]1C[C@H]2O[C@@](C)([C@@H]1OC)n1c3ccccc3c3c4c(c5c6ccccc6n2c5c31)C(=O)N[C@H]4O
[10]
  parasite load remaining: 74.5% (inactive)
  viability: 61%

## O=C1c2ccccc2-[n+]2ccc3c([nH]c4ccccc43)c21
[10]
  parasite load remaining: 1.89% (inactive)
  viability: 32.8%

## Nc1ccc(C(=O)Nc2cccc(-c3nc(N4CCOCC4)c4oc5ncccc5c4n3)c2)cn1
[10]
  parasite load remaining: 28.3% (inactive)
  viability: 70.4%
[11]
  liver cell % of control: 80.6% and 78.7% and 90.7%
  parasite % of control: 109% (inactive) and 149% (inactive) and 242% (inactive)

## CC(=O)O[C@H]1C[C@@H]2CC[C@@H]3[C@H](CC[C@@]4(C)[C@H]3C[C@H]([N+]3(C)CCCCC3)[C@@H]4OC(C)=O)[C@@]2(C)C[C@@H]1[N+]1(C)CCCCC1
[12]
  period change: -0.015 h (inactive)
[13]
  survival: 6.75 (inactive)
[10]
  parasite load remaining: 119% (inactive) and 39.7% (inactive)
  viability: 75.7% and 111%
[14]
  inhibition: 1% (inactive)
[15]
  fluorescence ratio (interference): 1 (inactive)
[16]
  outcome: inactive
[17]
  remaining NAD: 10 nM (inactive)
[18]
  luciferase signal: 40 AU (inactive)
[19]
  z-score: 0.28 (inactive) and 0.73 (inactive)

## O=C(/C=C/c1cccc(S(=O)(=O)Nc2ccccc2)c1)NO
[1]; at 0.5 µM
  inhibition: 31.6% (inactive)
[1]; [21]
  inhibition: -40%
[1]; [22]
  inhibition: 39.8%
[1]; [23]
  inhibition: 99.9%
[2]; at 0.5 µM
  inhibition: -17% (inactive)
[2]; [24]
  inhibition: -63.8%
[2]; [25]
  inhibition: 6.33%
[3]; at 0.5 µM
  inhibition: 86.6% (active)
[3]; [26]
  inhibition: 88.4%
[3]; [27]
  inhibition: 99%
[4]; at 0.5 µM
  inhibition: 41% (inactive)
[4]; [28]
  inhibition: -3.28%
[4]; [29]
  inhibition: 9.18%
[5]; at 0.5 µM
  inhibition: 37.4% (inactive)
[5]; [22]
  inhibition: 58.7%
[5]; [23]
  inhibition: 105%
[6]; [30]
  inhibition: 99.6%
[6]; at 0.5 µM
  inhibition: 41.8% (inactive)
[6]; [31]
  inhibition: 120%
[7]; at 0.5 µM
  inhibition: 31.9% (inactive)
[7]; [32]
  inhibition: 38.1%
[7]; [33]
  inhibition: 9.25%
[8]; at 0.5 µM
  inhibition: 90.5% (active)
[8]; [34]
  inhibition: 88.7%
[8]; [35]
  inhibition: 91.2%
[8]; single agent, at 0.05 µM
  inhibition: -2.13%
[8]; single agent, at 5 µM
  inhibition: 85.5%

## Oc1cccc(-c2nc(N3CCOCC3)c3oc4ncccc4c3n2)c1
[10]
  parasite load remaining: 45.4% (inactive)
  viability: 89.8%
[11]
  liver cell % of control: 88.7% and 86.7% and 100%
  parasite % of control: 326% (inactive) and 309% (inactive) and 81.9% (inactive)
[20]
  outcome: inactive
